Values joined by “and” are separate entries in the source; they are usually repeats but may differ in a detail not shown here. Equal values may be shown once. Where a name gives a salt, the structure may show the parent alone. About 620 (11%) of roughly 5,800 compounds showed activity. This is one part of a sample in which actives are shown more often than they occur. A number with no mark means an inactive call.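 Rule for the calls: active = score above a cut-off or among the top three wells of a plate; in these data no inactive exceeds 0.85.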
Test system: primary human hepatic stellate cells (donor 1)
Assay: scaled lipid accumulation score (0 = DMSO-like, 1 = nortriptyline-like); higher = stronger HSC inactivation (lipid re-accumulation), active = hit call of the paper
Conditions: 48 h
[1] = library stock concentration: 6.4 mM
[2] = library stock concentration: 10 mM
[3] = library stock concentration: 3.33 mM
[4] = library stock concentration: 5.2 mM
[5] = library stock concentration: 1 mM
[6] = library stock concentration: 2 mM
[7] = library stock concentration: 400 uM
[8] = library stock concentration: 80 uM

## C(=C(\CCNC1)/C1)(/c2c(cccn2)CC3)\c(ccc(Cl)c4)c34 [Desloratadine]
[1]
  scaled lipid accumulation score: 1.03 (active)

## CCOC(=O)N1CCC(=C2c3ccc(Cl)cc3CCc3cccnc32)CC1 [Loratidine]
[2]
  scaled lipid accumulation score: 0.128

## Cc1cncc(CN2CCC(=C3c4ccc(Cl)cc4CCc4cccnc43)CC2)c1 [Rupatadine Fumarate]
[3]
  scaled lipid accumulation score: 0.371

## Clc1ccc2c(c1)CCc1cccnc1C2=C1CCNCC1 [Desloratadine]
[3]
  scaled lipid accumulation score: 0.268
[2]
  scaled lipid accumulation score: 0.837

## CCOC(=O)N1CCC(=C2c3ccc(Cl)cc3CCc3cccnc32)CC1 [Loratadine]
[3]
  scaled lipid accumulation score: ≤ 0
[4]
  scaled lipid accumulation score: ≤ 0
[2]
  scaled lipid accumulation score: ≤ 0 and 0.008

## Clc1ccc2c(c1)CCc1cccnc1C2=C1CCNCC1
[2]
  scaled lipid accumulation score: 1.52 (active)

## CCOC(=O)N1CCC(=C2c3ccc(Cl)cc3CCc3cccnc32)CC1
[2]
  scaled lipid accumulation score: ≤ 0

## Cc1cccc(CN2CCN(C(c3ccccc3)c3ccc(Cl)cc3)CC2)c1 (stereo not drawn) [Meclozine dihydrochloride]
  scaled lipid accumulation score: 0.368

## Clc1ccc2c(c1)CCc1cccnc1C2=C1CCNCC1 [Desloratidine]
[1]
  scaled lipid accumulation score: 0.46

## Cc1cccc(CN2CCN(C(c3ccccc3)c3ccc(Cl)cc3)CC2)c1 (stereo not drawn) [Meclizine hydrochloride]
[2]
  scaled lipid accumulation score: 0.376 and 0.485

## Cc1cncc(CN2CCC(=C3c4ccc(Cl)cc4CCc4cccnc43)CC2)c1.O=C(O)C=CC(=O)O [Rupatadine Fumarate]
[2]
  scaled lipid accumulation score: 0.862 (active)

## CCCCC/C=C/C/C=C/C/C=C/C/C=C/CCCC(=O)Oc1ccc2ccc(=O)oc2c1 [7-hydroxycoumarinyl Arachidonate]
[5]
  scaled lipid accumulation score: ≤ 0

## CC(C)(C)c1nc2c3cc[nH]c(=O)c3c3cc(F)ccc3c2[nH]1 [JAK Inhibitor I]
[3]
  scaled lipid accumulation score: ≤ 0

## CC(C)(C)c1nc2c3cc[nH]c(=O)c3c3cc(F)ccc3c2[nH]1 [Merck -5 (10 mM)]
[2]
  scaled lipid accumulation score: 0.114

## CC(C)(C)c1nc2c3cc[nH]c(=O)c3c3cc(F)ccc3c2[nH]1 [Merck -5 (2 mM)]
[6]
  scaled lipid accumulation score: ≤ -0.005

## CC(C)(C)c1nc2c3cc[nH]c(=O)c3c3cc(F)ccc3c2[nH]1 [Merck -5 (0.4 mM)]
[7]
  scaled lipid accumulation score: ≤ -0.005

## COc1ccc2c(c1)c(CC(=O)NCCc1ccccc1)c(C)n2C(=O)c1ccc(Cl)cc1 [N-(2-phenylethyl)-Indomethacin amide]
[5]
  scaled lipid accumulation score: 0.049

## O=c1ncn2nc(Sc3ccc(F)cc3F)ccc2c1-c1c(Cl)cccc1Cl
[8]
  scaled lipid accumulation score: 0.019
[7]
  scaled lipid accumulation score: 0.039
[6]
  scaled lipid accumulation score: 0.129
[3]
  scaled lipid accumulation score: 0.019
[2]
  scaled lipid accumulation score: ≤ 0 and 0.119

## C[C@@H](O)[C@H]1C(=O)N2C(C(=O)OCOC(=O)C(C)(C)C)=C(SC3CN(C4=NCCS4)C3)[C@H](C)[C@H]12 [Tebipenem Pivoxil]
[3]
  scaled lipid accumulation score: ≤ 0
[2]
  scaled lipid accumulation score: ≤ 0

## O=P(O)(O)O[C@H]1[C@@H](O)[C@H](O)[C@@H](OP(=O)(O)O)[C@H](OP(=O)(O)O)[C@H]1O [D-myo-Inositol-2,4,5-triphosphate (sodium salt)]
[5]
  scaled lipid accumulation score: ≤ 0

## O=C1C(Cl)=C(N2C(=O)CCC2=O)C(=O)c2ccccc21 [MEK Inhibitor II]
[3]
  scaled lipid accumulation score: 0.073

## CCCCCCCCCCCCCC(=O)OCC [Myristic Acid ethyl ester]
[5]
  scaled lipid accumulation score: 0.028

## COc1cc2/c(=N/c3ccc(Br)cc3F)nc[nH]c2cc1OCC1CCN(C)CC1 [Vandetanib  (ZD6474, Zactima) (10 mM)]
[2]
  scaled lipid accumulation score: 0.445

## COc1cc2/c(=N/c3ccc(Br)cc3F)nc[nH]c2cc1OCC1CCN(C)CC1 [Vandetanib (ZD6474)]
[2]
  scaled lipid accumulation score: 0.754

## C=CC(=O)N1CCC(Oc2cc3c(Nc4ccc(Cl)c(Cl)c4F)ncnc3cc2OC)CC1 [Poziotinib]
[8]
  scaled lipid accumulation score: 0.111
[7]
  scaled lipid accumulation score: 0.281
[6]
  scaled lipid accumulation score: 0.059
[2]
  scaled lipid accumulation score: 0.72

## COc1cc2/c(=N/c3ccc(Br)cc3F)nc[nH]c2cc1OCC1CCN(C)CC1 [Vandetanib]
[8]
  scaled lipid accumulation score: 0.09
[7]
  scaled lipid accumulation score: 0.381

## COc1cc2c(Nc3ccc(Br)cc3F)ncnc2cc1OCC1CCN(C)CC1 [Vandetanib  (ZD6474, Zactima) (2 mM)]
[6]
  scaled lipid accumulation score: 0.855 (active)

## COc1cc2ncnc(Nc3ccc(O)c(Br)c3)c2cc1OC
[3]
  scaled lipid accumulation score: ≤ 0
[2]
  scaled lipid accumulation score: ≤ 0

## COc1cc2c(Nc3ccc(Br)cc3F)ncnc2cc1OCC1CCN(C)CC1 [Vandetanib (ZD6474)]
[3]
  scaled lipid accumulation score: 1.18 (active)

## COc1cc2c(Nc3ccc(Br)cc3F)ncnc2cc1OCC1CCN(C)CC1 [Vandetanib]
[6]
  scaled lipid accumulation score: 1.27 (active)
[2]
  scaled lipid accumulation score: 1.66 (active)

## COc1cc2c(Nc3ccc(Br)cc3F)ncnc2cc1OCC1CCN(C)CC1 [Vandetanib  (ZD6474, Zactima) (0.4 mM)]
[7]
  scaled lipid accumulation score: 1.1 (active)

## COc1cc2ncnc(Nc3ccc(Cl)cc3F)c2cc1OC
[3]
  scaled lipid accumulation score: ≤ 0
[2]
  scaled lipid accumulation score: ≤ 0 and ≤ -0.001

## COc1cc2ncnc(Nc3ccc(O)c(Br)c3)c2cc1OC [JAK3 Inhibitor II]
[3]
  scaled lipid accumulation score: ≤ 0

## COc1c2ccoc2nc2c(OC)c(OCC(O)C(C)(C)O)ccc12 (stereo not drawn) [Evoxine]
  scaled lipid accumulation score: ≤ 0

## COc1ccc(CCN(C)CCCC(C#N)(c2ccc(OC)c(OC)c2)C(C)C)cc1OC (stereo not drawn) [Verapamil hydrochloride]
[2]
  scaled lipid accumulation score: 0.587

## COc1ccc(CCN(C)CCCC(C#N)(c2ccc(OC)c(OC)c2)C(C)C)cc1OC (stereo not drawn) [Verapamil HCl]
[3]
  scaled lipid accumulation score: 0.332
[2]
  scaled lipid accumulation score: 0.536

## COc1ccc(CCN(C)CCCC(C#N)(c2ccc(OC)c(OC)c2)C(C)C)cc1OC (stereo not drawn) [Verapamil]
Library stock concentration: 4.4 mM
  scaled lipid accumulation score: 0.416

## COc1ccc(CCN(C)CCCC(C#N)(c2ccc(OC)c(OC)c2)C(C)C)cc1OC (stereo not drawn) [Verapamyl hydrochloride]
  scaled lipid accumulation score: 0.545

## O=C(O)Cc1c2ccccc2n2c1[nH]c(=O)c1ccccc12
[8]
  scaled lipid accumulation score: ≤ -0.001
[7]
  scaled lipid accumulation score: ≤ -0.001
[6]
  scaled lipid accumulation score: ≤ -0.001
[2]
  scaled lipid accumulation score: ≤ -0.001

## CCCCC[C@H](O)/C=C/[C@H]1C(=O)C[C@H](O)[C@@H]1C/C=C\CCCC(=O)OC [Prostaglandin D2 methyl ester]
[5]
  scaled lipid accumulation score: ≤ 0

## CNCc1cc(-c2ccccc2F)n(S(=O)(=O)c2cccnc2)c1
[3]
  scaled lipid accumulation score: 0.046
[2]
  scaled lipid accumulation score: 0.471

## CC(C)=CCC/C(C)=C/CC/C(C)=C/CC[C@]1(C)CCc2c(C)c(O)c(C)c(C)c2O1 [.alpha.-Tocotrienol]
[5]
  scaled lipid accumulation score: 0.026

## CCCc1c(OCC(O)COc2ccc3c(=O)cc(C(=O)O)oc3c2CCC)ccc(C(C)=O)c1O (stereo not drawn)
[2]
  scaled lipid accumulation score: ≤ -0.001

## c1ccc2[nH]cnc2c1 [DRB (Benzimidazole)]
Library stock concentration: 15.7 mM
  scaled lipid accumulation score: 0.081

## Clc1ccc(C2(c3ccc(-c4cn[nH]c4)cc3)CCNCC2)cc1 [listing 1 of 3 here]
[6]
  scaled lipid accumulation score: 0.95 (active)
[2]
  scaled lipid accumulation score: 1.16 (active)

## Clc1ccc(C2(c3ccc(-c4cn[nH]c4)cc3)CCNCC2)cc1 [listing 2 of 3 here]
[3]
  scaled lipid accumulation score: 1.22 (active)

## Clc1ccc(C2(c3ccc(-c4cn[nH]c4)cc3)CCNCC2)cc1 [listing 3 of 3 here]
[8]
  scaled lipid accumulation score: 0.375
[7]
  scaled lipid accumulation score: 0.622
[2]
  scaled lipid accumulation score: 0.425

## C[n+]1ccccc1C=NO [Pralidoxime mesylate]
[2]
  scaled lipid accumulation score: 0.016

## O=C1C2CC3CC1CC(O)(C3)C2
[2]
  scaled lipid accumulation score: 0.163

## N[C@H](C(=O)O)[C@H]1C[C@@H]1C(=O)O [(2S,1'S,2'S)-2-(carboxycyclopropyl)glycine]
[2]
  scaled lipid accumulation score: 0.17

## CCOC(=O)C1=C(COCCN)NC(C)=C(C(=O)OC)C1c1ccccc1Cl (stereo not drawn) [Amlodipine besylate]
Library stock concentration: 3.5 mM
  scaled lipid accumulation score: ≤ 0

## CCO/C(O)=C1\C(C)=NC(c2ccccc2)=C(C(=O)OCc2ccc([N+](=O)[O-])cc2)C1C#Cc1ccccc1 (stereo not drawn)
[2]
  scaled lipid accumulation score: ≤ 0

## COC(=O)C1=C(C)NC(C)=C(C(=O)OCCSc2ccccc2)C1C (stereo not drawn)
[2]
  scaled lipid accumulation score: 0.111
Library stock concentration: 13.8 mM
  scaled lipid accumulation score: 0.203

## CCCC(=O)OCOC(=O)C1=C(C)NC(C)=C(C(=O)OC)C1c1cccc(Cl)c1Cl (stereo not drawn) [Clevidipine Butyrate]
[3]
  scaled lipid accumulation score: ≤ 0
[2]
  scaled lipid accumulation score: ≤ 0

## CCO/C(O)=C1\C(COCCN)=NC(C)=C(C(=O)OC)C1c1ccccc1Cl (stereo not drawn)
[2]
  scaled lipid accumulation score: 1.38 (active)

## CCOC(=O)C1=C(C)NC(C)=C(C(=O)OC)C1c1cccc(Cl)c1Cl (stereo not drawn) [Felodipine] [listing 1 of 2 here]
  scaled lipid accumulation score: 0.05
[3]
  scaled lipid accumulation score: ≤ 0
[4]
  scaled lipid accumulation score: 0.028
[2]
  scaled lipid accumulation score: ≤ 0

## CCOC(=O)C1=C(C)NC(C)=C(C(=O)OC)C1c1cccc(Cl)c1Cl (stereo not drawn) [Felodipine] [listing 2 of 2 here]
[2]
  scaled lipid accumulation score: 0.931 (active)

## CCOC(=O)C1=C(COCCN)NC(C)=C(C(=O)OC)C1c1ccccc1Cl.O=S(=O)(O)c1ccccc1 (stereo not drawn) [Amlodipine besylate]
[2]
  scaled lipid accumulation score: 1.02 (active)

## CCOC(=O)C1=C(COCCN)NC(C)=C(C(=O)OC)C1c1ccccc1Cl (stereo not drawn) [Amlodipine]
[3]
  scaled lipid accumulation score: 0.492
Library stock concentration: 4.9 mM
  scaled lipid accumulation score: ≤ -0.006
[2]
  scaled lipid accumulation score: 0.33

## NC(=O)OCC(O)COc1ccc(Cl)cc1 (stereo not drawn) [Chlorphensin carbamate]
  scaled lipid accumulation score: ≤ 0

## CCOc1c2c(c(OCC)c3ccccc13)C(=O)N(c1ccc(CC(=O)NS(=O)(=O)c3ccccc3)cc1)C2
[5]
  scaled lipid accumulation score: ≤ 0

## CCCCC/C=C\C/C=C\C/C=C\C/C=C\CCCCNC(=O)c1ccc(O)cc1
[5]
  scaled lipid accumulation score: ≤ 0

## CCCCC(C)CC(O)/C=C/C1C(O)CC(O)C1CCCCCCC(=O)O (stereo not drawn) [17,20-dimethyl Prostaglandin F1.alpha.]
[5]
  scaled lipid accumulation score: ≤ 0
